Assay outcomes as filed in PubChem.
Hits are enriched below; roughly 0.92% of the tested compounds scored in any of these assays.
AGP1-GFP MLPCN: modulators of TOR pathway AGP1-GFP in S. cerevisiae; AID 2066; S. cerevisiae AGP1-GFP multiplex flow cytometry, 3 h; GFP as percent of DMSO wells; GFP response vs DMSO, % at 10 µM; 320,000 compounds, 0.02% hits;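 active means GFP response relative to DMSO above a set limit, near screen average plus 3 SD, cut at about 150% in these data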;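 further: median GFP channel fluorescence of the gated AGP1 strain per well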
RPL19A TOR yeast: alters RPL19A-GFP fluorescence in TOR pathway yeast screen; 330,000 compounds, 0.3% hits; S. cerevisiae RPL19A-GFP strain, flow cytometry, 3 h; stronger effect = lower value; percent response vs DMSO, % at 10 µM;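 active means percent response vs DMSO below 50%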;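 further: median channel GFP fluorescence of the barcoded RPL19A-GFP strain; lower means less RPL19A-GFP as with rapamycin TOR inhibition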
CIT2 TOR yeast: modulators of TOR pathway CIT2-GFP in S. cerevisiae | S. cerevisiae CIT2-GFP strain, flow cytometry, 3 h; 100 means same as DMSO wells | GFP response vs DMSO, % at 10 µM | 320,000 compounds, 0.065% hits | AID 2029;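 active means GFP response relative to DMSO above a set limit, near the screen mean plus 3 SD, cut at about 150% in these data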;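 further: ratio of well median GFP fluorescence to mean of DMSO wells on the plate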
MEP2-GFP yeast: yeast TOR pathway MEP2-GFP modulation. S. cerevisiae MEP2-GFP strain, flow cytometry GFP, 3 h; 100% = DMSO control level. GFP response vs DMSO, % at 10 µM. 330,000 compounds, 0.51% hits. AID 2016;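 active means GFP response versus DMSO above a set limit, roughly screen mean plus 3 SD, cut at about 180% in these data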;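 further: median GFP fluorescence of the barcode-gated MEP2-GFP cells per well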
LAP4 TOR yeast: yeast TOR pathway LAP4-GFP modulation | S. cerevisiae LAP4-GFP multiplex, flow cytometry GFP, 3 h; median GFP as percent of DMSO wells | GFP response vs DMSO, % at 10 µM | 320,000 compounds, 0.34% hits | AID 2023;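 active means GFP response vs DMSO above a set limit, about the screen mean plus 3 SD, cut at about 150% in these data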
LAP4 cherry2: reconfirmed LAP4-GFP TOR pathway modulator in yeast; GFP response vs DMSO, % at 10 µM; 590 compounds, 20% hits; S. cerevisiae LAP4-GFP strain, flow cytometry GFP, 3 h; AID 2621; shares compounds with LAP4 TOR yeast;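 active means GFP signal as percent of the solvent control above about 150%, meaning raised reporter expression, limit read from the data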
MEP2-GFP pick2: yeast MEP2-GFP modulation, second cherry pick; shares compounds with LAP4 TOR yeast; S. cerevisiae MEP2-GFP strain, flow cytometry GFP, 3 h; GFP response vs DMSO, % at 10 µM; 590 compounds, 10% hits; AID 2622;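 active means GFP signal above 150% of the solvent control wells, that is a rise of more than half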;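 further: median channel GFP fluorescence of all gated yeast cells per well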
RPL19A GFP CP2: yeast RPL19A-GFP TOR reporter modulation, second cherry pick; shares compounds with LAP4 TOR yeast; S. cerevisiae RPL19A-GFP strain, flow cytometry GFP, 3 h; stronger effect = lower value; 100% means same as DMSO wells; GFP response vs DMSO, % at 10 µM; 590 compounds, 3% hits; AID 2623;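 active means under 65% GFP response relative to DMSO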;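 further: median GFP channel fluorescence per well over the all cells gate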
CIT2-GFP pick2: yeast CIT2-GFP TOR reporter modulation, second cherry pick; GFP response vs DMSO, % at 10 µM; S. cerevisiae CIT2-GFP strain, flow cytometry GFP, 3 h; DMSO control wells read 100%; 590 compounds, 8% hits; shares compounds with LAP4 TOR yeast;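 active means GFP response vs DMSO above about 150%, limit read from the data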;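 further: median green fluorescence per well over all gated yeast cells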
AGP1-GFP pick2: second confirmation of modulators of TOR reporter AGP1-GFP in yeast. shares compounds with LAP4 TOR yeast. S. cerevisiae AGP1-GFP strain, flow cytometry GFP, 3 h. percent response vs DMSO, % at 10 µM. 590 tested, under 10 active. AID 2643;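 active means over 150 percent of DMSO response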;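 further: median GFP channel fluorescence over all cells without mother daughter split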
s288c autofluor: yeast s288c autofluorescence artifact, counter-screen | shares compounds with LAP4 TOR yeast | S. cerevisiae s288c, 520 nm autofluorescence, flow cytometry, 3 h; stronger effect = higher value; zero means same as solvent-only cells | fluorescence change (kMESF span) at 33 µM | 610 tested, under 10 active | AID 2757;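 active means fluorescence span over the dose series, or activity score, above about 33, limit read from the data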
Yeast autofl DR: TOR screen hit shows autofluorescence in yeast s288c; shares compounds with LAP4 TOR yeast; 110 tested, under 10 active; S. cerevisiae s288c parental, compound autofluorescence, flow cytometry, 3 h; fluorescence change (span) at 33 µM;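 active means fluorescence change span, or the activity score built from it, above 25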
TORC1 bypass: stops wildtype yeast growth while TORC1 bypass cells still grow; growth rating (0-3) at 30 µM; 120 tested, under 10 active; shares compounds with LAP4 TOR yeast; S. cerevisiae BY4741 spot growth rating, 48-72 h; stronger effect = lower value;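 active means growth rating at most 1 for wild type yeast while the TORC1 bypass strain still grows fully, rated 3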
Of the large screens only hits and unclear results are named; the others gave an inactive call (follow-up assays come after a bar, where shown).

CCCCN(CCCNC(=O)c1ccc(CS(=O)(=O)c2ccc(OC)cc2)o1)Cc1ccccc1	none | LAP4 cherry2 inactive | MEP2-GFP pick2 inactive | RPL19A GFP CP2 inactive | CIT2-GFP pick2 inactive | AGP1-GFP pick2 inactive
Cc1ccc(C(=O)NCCNS(=O)(=O)c2ccccc2[N+](=O)[O-])cc1	none
O=C(Oc1c(Cl)cc(Cl)c2cccnc12)c1ccco1	LAP4 TOR yeast 230.4 | s288c autofluor inactive | Yeast autofl DR inactive | TORC1 bypass inactive
Cc1ccc(C(=O)OCC(=O)NC2CCCC(C)C2C)cc1S(=O)(=O)N1CCCCC1 (configuration not stated)	none
COc1cc(C(=O)NCc2nnc(SCC(=O)Nc3nccs3)o2)cc(OC)c1OC	none | LAP4 cherry2 inactive | MEP2-GFP pick2 inactive | RPL19A GFP CP2 inactive | CIT2-GFP pick2 inactive | AGP1-GFP pick2 inactive
COCCOC(=O)c1c(NC(=O)CN2CCc3ccccc32)sc(C(N)=O)c1C	none
Cc1cccc(C(=O)NC(=S)NCc2ccccc2)c1	none
N/C(Cc1ccc(Cl)c(Cl)c1)=N\OC(=O)c1cccs1	LAP4 TOR yeast 219 | s288c autofluor inactive
CCN(CC)C(=O)Cn1cnc2sc(C(=O)Nc3cc(OC)c(OC)c(OC)c3)c(C)c2c1=O	none
Cc1cc(C(=O)COC(=O)c2ccc[nH]c2=O)c(C)n1-c1ccccc1F	none | LAP4 cherry2 155 | MEP2-GFP pick2 inactive | RPL19A GFP CP2 inactive | CIT2-GFP pick2 inactive | AGP1-GFP pick2 inactive | s288c autofluor inactive | Yeast autofl DR inactive | TORC1 bypass inactive
CC(C)Cn1c(N)c(C(=O)COC(=O)c2c(O)c(Cl)cc(Cl)c2Cl)c(=O)n(C)c1=O	AGP1-GFP MLPCN 320, CIT2 TOR yeast active, MEP2-GFP yeast active, LAP4 TOR yeast active | LAP4 cherry2 inactive | MEP2-GFP pick2 inactive | RPL19A GFP CP2 inactive | CIT2-GFP pick2 inactive | AGP1-GFP pick2 inactive
Cc1c(C(=O)Nc2nc(-c3ccccn3)cs2)oc2ccccc12	LAP4 TOR yeast 219.9 | LAP4 cherry2 187.4 | MEP2-GFP pick2 inactive | RPL19A GFP CP2 inactive | CIT2-GFP pick2 inactive | AGP1-GFP pick2 inactive | s288c autofluor inactive | Yeast autofl DR inactive | TORC1 bypass inactive
CCc1sc(C(=O)Nc2nc(-c3ccccn3)cs2)cc1C	LAP4 TOR yeast 191.1 | LAP4 cherry2 212.4 | MEP2-GFP pick2 155.5 | RPL19A GFP CP2 inactive | CIT2-GFP pick2 inactive | AGP1-GFP pick2 inactive | s288c autofluor inactive
CCOC(=O)C(Cc1ccccc1)C(=O)NCc1ccccc1 (configuration not stated)	none
Cn1c(N)c(Sc2ccccc2[N+](=O)[O-])c(=O)n(C)c1=O	AGP1-GFP MLPCN inconclusive, RPL19A TOR yeast inconclusive, MEP2-GFP yeast inconclusive, LAP4 TOR yeast inconclusive
COc1cc(/C=C2/SC(=S)N(Cc3ccccc3)C2=O)ccc1O	none
CC(NC(C)c1ccccc1Cl)C(=O)Nc1cccc(S(=O)(=O)N2CCCCC2)c1 (configuration not stated)	none
COc1ccc(C(=O)Nc2ccnn2C2CCN(C(=O)CCC(F)(F)F)CC2)cc1	none
O=C(Nc1ccc(N2CCOCC2)cc1N1CCOCC1)c1ncoc1-c1cccc(F)c1	none
COc1ccc(NC(=O)c2ccc(-c3ccc([N+](=O)[O-])cc3)o2)cc1	none
CCOC(=O)N1CCC(N2CCCC(C(=O)c3ccccc3OC)C2)CC1 (configuration not stated)	none
COc1ccccc1[C@@]1(C)ON(c2ccccc2C(F)(F)F)C1=O	LAP4 TOR yeast 155 | LAP4 cherry2 inactive | MEP2-GFP pick2 inactive | RPL19A GFP CP2 inactive | CIT2-GFP pick2 inactive | AGP1-GFP pick2 inactive | s288c autofluor inactive
O=c1[nH]c(-c2ccccn2)nc(C(F)(F)F)c1Br	LAP4 TOR yeast 242 | s288c autofluor inactive
CCS(=O)(=O)N1CCC(C(=O)Nc2ccc3c(c2)CCC3)CC1	CIT2 TOR yeast 154.1 | LAP4 cherry2 inactive | MEP2-GFP pick2 inactive | RPL19A GFP CP2 inactive | CIT2-GFP pick2 inactive | AGP1-GFP pick2 inactive
O=C(c1ccc(Cl)cc1)N1CCC(O)(CSc2ccccc2)CC1	none | LAP4 cherry2 inactive | MEP2-GFP pick2 inactive | RPL19A GFP CP2 inactive | CIT2-GFP pick2 inactive | AGP1-GFP pick2 inactive
O=C(Nc1ccc([N+](=O)[O-])cc1)c1ccccc1F	none
COc1ccccc1N(CC(=O)Nc1cc(S(=O)(=O)N(C)C)ccc1C)S(=O)(=O)c1cccs1	none
CCC(C)NC(=O)CS(=O)Cc1nc(-c2cccc(C)c2)oc1C (configuration not stated)	LAP4 TOR yeast 156 | LAP4 cherry2 inactive | MEP2-GFP pick2 inactive | RPL19A GFP CP2 inactive | CIT2-GFP pick2 inactive | AGP1-GFP pick2 inactive
CC(=O)c1cccc(OCC(O)CNCC2COc3ccccc3O2)c1 (configuration not stated)	none
CCCCCCN1C2=NCCCN2c2ccccc21	none
O=C(NCCCN1CCCC1=O)c1cccc(S(=O)(=O)N2CCN(c3ccccc3)CC2)c1	none
COc1ccc2nccc(/C=C/c3ccnc4ccc(OC)cc34)c2c1	none | LAP4 cherry2 inactive | MEP2-GFP pick2 inactive | RPL19A GFP CP2 inactive | CIT2-GFP pick2 inactive | AGP1-GFP pick2 inactive
O=C(NNc1ncccc1Cl)c1c(Cl)cccc1Cl	none
O=C(COc1ccccc1)NNC(=S)NC(=O)c1ccccc1	LAP4 TOR yeast 159.3 | s288c autofluor inactive
CC[C@]1(c2ccccc2C)ON(c2ccccc2C(F)(F)F)C1=O	none | LAP4 cherry2 inactive | MEP2-GFP pick2 inactive | RPL19A GFP CP2 inactive | CIT2-GFP pick2 inactive | AGP1-GFP pick2 inactive | s288c autofluor inactive
C=CCn1c(SCc2cccc(OC)c2)nnc1-c1ccncc1	none
O=[N+]([O-])c1ccc(O)c(/C=N/Nc2ccccn2)c1	LAP4 TOR yeast 237 | LAP4 cherry2 284 | MEP2-GFP pick2 180 | RPL19A GFP CP2 inactive | CIT2-GFP pick2 inactive | AGP1-GFP pick2 inactive | s288c autofluor inactive
